Only some compounds are listed: those with a hit (about 4.5% of all), similar ones and a draw of the others.
FXN GAA850 act: FXN promoter activators, primary screen, cell-based, luciferase luminescence, HEK293 lucGAA850. HEK293 lucGAA850 FXN promoter luciferase reporter, 24 h; percent of 10 µM SAHA response. activation, % at 6 µM. 0.56% of 360,000 active;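 active = activation above the average of all compounds screened plus 3 SD, cutoff fixed separately per campaign, cut at about 7.5% in these data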
ssDAF-12 act: S. stercoralis DAF-12 nuclear receptor activators, primary screen, cell-based, luminescence, HEK293, GRIP1 co-expression, lit1-tk-luc. Nuclear hormone receptor DAF-12 (Strongyloides stercoralis). AID 652126, 2013. 1% of 370,000 active. activation, % at 6.8 µM. HEK293 ssDAF-12/GRIP1 lit1-tk-luc reporter; % of 3 µM dafachronic acid response;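 active = activation above the mean over all tested compounds plus 3 SD, cut at about 0.9% in these data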
hgDAF-12 ag: H. glycines DAF-12 receptor agonists, primary screen, cell-based, luminescence, HEK293, GAL4 fusion, UAS-luciferase. Nuclear hormone receptor DAF-12 (Heterodera glycines), GAL4 fusion. HEK293 GAL4-hgDAF12 UAS-luciferase reporter, agonist luminescence; normalized to butyrate control. activation, % at 6.8 µM. 1.8% of 370,000 active;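 active = activation above a cutoff set at the mean of all screened compounds plus 3 SD, cut at about 10% in these data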
DAX1 inh-1: DAX1 (NR0B1) inhibitors, primary screen, cell-based, HEK293, Gal4-DAX1, luciferase luminescence; Nuclear receptor subfamily 0 group B member 1 (Homo sapiens), P51843; HEK293 Gal4-DAX1 luciferase reporter; inhibition, % at 6.75 µM; 0.99% of 340,000 active;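 active = inhibition above the mean over all tested compounds plus 3 SD, cut at about 4.2% in these data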;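 also: inhibition shows as a rise in luminescence from relieved DAX1 repression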
Target sequence (P51843 207-470 limits assumed): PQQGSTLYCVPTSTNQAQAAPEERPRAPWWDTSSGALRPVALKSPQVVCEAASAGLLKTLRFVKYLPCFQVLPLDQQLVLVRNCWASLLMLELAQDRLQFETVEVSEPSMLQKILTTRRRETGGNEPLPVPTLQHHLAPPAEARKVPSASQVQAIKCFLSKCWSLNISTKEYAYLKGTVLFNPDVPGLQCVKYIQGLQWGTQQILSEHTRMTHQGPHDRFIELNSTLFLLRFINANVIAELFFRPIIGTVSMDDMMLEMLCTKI
DAX1 inh-2: DAX1 (NR0B1) inhibitors on StAR promoter, primary screen, cell-based, luminescence, SF-1 (NR5A1), full-length DAX-1; inhibition, % at 6.8 µM; 1.1% of 370,000 active; HEK293T StAR-luciferase reporter, SF-1/DAX-1 repression relief; AID 652010, 2013;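 active = inhibition above the mean over all tested compounds plus 3 SD, cut at about 3.6% in these data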;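 also: higher inhibition means more luminescence from relief of DAX-1 repression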
hcDAF12 agonist: H. contortus DAF-12 nuclear receptor activators, primary screen, cell-based, luminescence, HEK293, lit1-tk-luc reporter; HEK293 hcDAF-12 lit1-tk-luc reporter; 0% DMSO, 100% Δ7-dafachronic acid; activation, % at 6.8 µM; 1.4% of 370,000 active;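 active = activation above the mean of all tested compounds plus 3 SD, cut at about 5.5% in these data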
DAX1 conf: DAX1 (NR0B1) inhibitors relieving SF-1 repression, confirmation, cell-based, luminescence, HEK293T, full-length DAX-1, SF-1 activated StAR promoter; shares compounds with DAX1 inh-2; HEK293T StAR-promoter luciferase reporter, SF-1/DAX-1 repression; inhibition, % at 6.8 µM; 87% of 2,400 active;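 active = inhibition above the average of every tested compound plus 3 SD, cut at about 3.8% in these data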
SF1 AF2mut Luc: StAR reporter signal changes without DAX1, counter-screen for DAX1 inhibitor project, cell-based, luminescence, AF-2 mutant SF-1, transactivation; shares compounds with DAX1 inh-2; HEK293 StAR-luciferase, SF-1 AF2 mutant; inhibition, % at 6.8 µM; 78% of 2,400 active; AID 652136, 2013;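 active = inhibition above the mean of all tested compounds plus 3 SD, cut at about 3% in these data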
LXR ag: LXR agonists, Gal4 luciferase reporter, confirmation, counter-screen for hcDAF-12 agonist project, cell-based, luminescence, HEK293, H. contortus campaign. shares compounds with hcDAF12 agonist. HEK293 Gal4-LXR tk-luc reporter, 24 h; normalized: DMSO 0%, positive control 100%. activation, % at 6.8 µM. 3,400 tested, under 10 active;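 active = mean percent activation of the reporter above a cutoff set as the average over tested compounds plus their standard deviation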
hcDAF12 ag: H. contortus DAF-12 receptor agonists, confirmation, cell-based, luminescence, HEK293, lit1-tk-luc, triplicate. activation, % at 6.8 µM. HEK293 hcDAF-12 lit1-tk-luc reporter; % of Δ7-dafachronic acid response. 61% of 3,400 active. AID 743032, 2013. shares compounds with hcDAF12 agonist;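 active = mean activation across triplicate tests above the threshold derived from the earlier primary screen, cut at about 5.5% in these data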
Of the large screens only hits and unclear results are named; the others gave an inactive call (follow-up assays come after a bar, where shown).

Cc1cc(-c2n[nH]c(=S)n2N=Cc2ccc(OCc3ccccc3)cc2)n[nH]1	none (no result: FXN GAA850 act, DAX1 inh-1)
COc1ccc(-n2c(C)cc(/C=C(\C#N)C(=O)NCc3ccco3)c2C)cc1	none
c1ccc(-c2cn3c(n2)-c2ccccc2C3)cc1	ssDAF-12 act 3.8, hgDAF-12 ag 15, DAX1 inh-2 5.7, hcDAF12 agonist 21 | DAX1 conf 11 | SF1 AF2mut Luc 5.8 | LXR ag inactive | hcDAF12 ag 22
Cc1ccc(NC(=O)c2oc3ccccc3c2C)nc1	ssDAF-12 act 3.3, hgDAF-12 ag 13, DAX1 inh-2 8.2, hcDAF12 agonist 8.5 | DAX1 conf 8.4 | SF1 AF2mut Luc 5.5 | LXR ag inactive | hcDAF12 ag 16
O=C(c1ccc2oc(CCc3ccccc3)nc2c1)N1CCC(O)CC1	hgDAF-12 ag 11, DAX1 inh-2 8.1, hcDAF12 agonist 8.2 | DAX1 conf 13 | SF1 AF2mut Luc 4.9 | LXR ag inactive | hcDAF12 ag 6.9
Cc1c(C(=O)Nc2nc3ccccc3[nH]2)oc2ccccc12	ssDAF-12 act 3.8, hgDAF-12 ag 21, DAX1 inh-2 5.7, hcDAF12 agonist 24 | DAX1 conf 14 | SF1 AF2mut Luc 7.4 | LXR ag inactive | hcDAF12 ag 13
CN(C)CCN(C(=O)c1cccs1)c1nc2cc3c(cc2s1)OCCO3	ssDAF-12 act 1.4, DAX1 inh-2 5.1, hcDAF12 agonist 7.0 | DAX1 conf 4.7 | SF1 AF2mut Luc 5.0 | LXR ag inactive | hcDAF12 ag inactive
Cc1ccc(C)c(-c2nnc(NC(=O)CCS(=O)(=O)c3ccccc3)o2)c1	none
O=C(c1cc(-c2ccc(F)cc2)nc2ccccc12)N1CCC1	none
C[C@@H]1[C@H](c2ccccc2)OC(O)([C@H](Cc2ccccc2)NC(=O)OC(C)(C)C)CN1C (stereo not given in full)	none (no result: FXN GAA850 act, DAX1 inh-1, DAX1 inh-2)
CN(C)CCCNC(=O)C[C@H]1C[C@H](C(=O)N2CCOCC2)[C@@]2(CCC3CCCC3)c3[nH]c4cc(-c5ccco5)ccc4c3CCN2C1=O	none
COC(=O)CNc1c(-c2ccccn2)nc2ccc(Br)cn12	DAX1 inh-2 4.9, hcDAF12 agonist 7.8 | DAX1 conf 12 | SF1 AF2mut Luc 6.2 | LXR ag inactive | hcDAF12 ag 6.2
O=C(O)c1ccc(N/N=C/c2cccc(F)c2)cc1	ssDAF-12 act 1.2, hgDAF-12 ag 21, DAX1 inh-2 6.3, hcDAF12 agonist 7.1 | DAX1 conf 15 | SF1 AF2mut Luc 8.3 | LXR ag inactive | hcDAF12 ag 10.0
O=S1(=O)c2ccc(N3CCSCC3)cc2Oc2ccccc2CN1Cc1cn(Cc2cccc(F)c2)nn1	none (no result: FXN GAA850 act, DAX1 inh-1)
CCc1ccc(CNc2ccc3c(c2)ncn3C(C)(C)C)cc1	none
CC(=Nc1ccc(C)cc1)c1sc2ccccc2c1O	ssDAF-12 act 2.2, hgDAF-12 ag 15, DAX1 inh-2 5.3, hcDAF12 agonist 11 | DAX1 conf 13 | SF1 AF2mut Luc 4.3 | LXR ag inactive | hcDAF12 ag 13
COc1ccc(/C(N)=N/OC(=O)c2cccs2)cc1	ssDAF-12 act 4.4, hgDAF-12 ag 12, DAX1 inh-2 5.2, hcDAF12 agonist 10 | DAX1 conf 14 | SF1 AF2mut Luc 9.6 | LXR ag inactive | hcDAF12 ag inactive
Cc1cccc(-c2cc3nc(C)cc(N4CC(C)CC(C)C4)n3n2)c1 (stereo not given)	none
CCOc1ccccc1N1CCN(C(=O)c2cccs2)CC1	none
CC(=O)c1ccc(NC(=S)N2CCCC2)cc1	DAX1 inh-2 5.1 | DAX1 conf inactive | SF1 AF2mut Luc inactive
O=c1cc(-c2ccccc2)oc2ccc3ccccc3c12	DAX1 inh-2 4.6, hcDAF12 agonist 8.7 | DAX1 conf inactive | SF1 AF2mut Luc inactive | LXR ag inactive | hcDAF12 ag 9.8
O=C(/C=C/c1cccs1)N1CCc2ccccc21	ssDAF-12 act 3.6, hgDAF-12 ag 28, DAX1 inh-2 7.3, hcDAF12 agonist 20 | DAX1 conf 19 | SF1 AF2mut Luc 8.4 | LXR ag inactive | hcDAF12 ag 21
CCOC(=O)CC[C@@H]1CC[C@]2(CCCN(C(=O)C3CCCCC3)C2)O1	none (no result: FXN GAA850 act, DAX1 inh-1)
CCOCCCN(C(=O)Cn1nnc(-c2ccc(OC)c(OC)c2)n1)C(C(=O)NCC1CCCO1)c1ccc(F)cc1 (stereo not given)	none
CN(c1ccc(O)cc1)c1nc(-c2ccccc2)cs1	hgDAF-12 ag 20, DAX1 inh-2 5.0, hcDAF12 agonist 8.8 | DAX1 conf 12 | SF1 AF2mut Luc 6.0 | LXR ag inactive | hcDAF12 ag 6.2
COc1ccc(C(=O)C2(C(=O)Nc3cc(C)cc(C)c3)CC(c3ccccn3)=NO2)cc1 (stereo not given)	none (no result: FXN GAA850 act, DAX1 inh-1)
CN(C)c1cccc2c1c(NC(=O)Nc1ccc(F)cc1F)nn2C	none

Screening results deposited in PubChem BioAssay by The Scripps Research Institute Molecular Screening Center.
